High-throughput results from PubChem BioAssay.
Compounds with a hit are over-represented: about 5.3% of the library has one in this group of screens.
Tau ThT inhib: blocks human tau fibril formation measured by thioflavin T. Potency, µM (doses to about 57.4 µM), without a hit: at the highest dose activity, negative = inhibition, hits mostly inhibitors. P10636. 270,000 compounds, 2.1% hits. AID 1460. recombinant tau K18 P301L, heparin-induced fibrillization, ThT fluorescence; further: potency means the concentration at half of the fitted maximal effect; nearly all actives have a fitted effect of over 55% in size
Target sequence (P10636 561-689 P618L limits assumed): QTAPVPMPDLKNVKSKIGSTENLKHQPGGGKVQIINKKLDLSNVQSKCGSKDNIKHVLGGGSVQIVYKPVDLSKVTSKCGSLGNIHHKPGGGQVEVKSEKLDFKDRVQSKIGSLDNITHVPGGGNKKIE
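Tau K18 P301L fragment (15 uM unlabeled plus 0.24 uM Alexa 594-labeled) in 100 mM sodium acetate pH 7 with compound, fibrillization induced by 20 uM heparin for 6 hr at 37 C. Thioflavin T (30 uM) added, fluorescence read after 1 hr (ex 450, em 510 nm).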
Tau FP inhib: blocks human tau fibril formation measured by polarization | AID 1468 | K18 P301L tau heparin fibrillization, Alexa594 FP, 6 h | 280,000 compounds, 0.39% hits | Potency, µM (doses to about 57.7 µM), for inactives: top-dose activity, negative = inhibition, most hits filed as inhibitors | P10636; further: potency means the concentration at half of the fitted maximal effect; nearly all actives have a fitted effect of over 55% in size
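Compound effects on tau fibrillization are measured by Alexa 594 fluorescence polarization (ex 555, em 632 nm). K18 P301L tau is used at 15 uM with 0.24 uM labeled tracer, and 20 uM heparin induces aggregation over 6 hr at 37 C.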
Tau fluor counter: counter-screen for tau fibril formation inhibitors. AID 1463. tau K18 P301L (four-repeat tau fragment) Alexa594 fluorescence, heparin fibrillization. 280,000 compounds, 0.93% hits. Potency, µM (top dose mostly 57.7 µM), inactives show at the top dose activity change, negative = decrease; further: potency means the concentration at half of the fitted maximal effect; nearly all actives have a fitted effect of over 55% in size
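Human K18 P301L tau (15 uM unlabeled plus 0.24 uM Alexa 594-labeled, final) in 100 mM sodium acetate pH 7 was mixed with compound and 20 uM heparin and incubated 6 hr at 37 C.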
Sfp inh: Sfp phosphopantetheinyl transferase inhibition; Q9F4F7; Biochemical Sfp PPTase activity, qHTS; Potency, µM, for the others: largest response in the series, negative = inhibition, usual class: inhibitors; 310,000 compounds, 3.5% hits; AID 1490;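 further: the enzyme is Sfp with the accession as filed and its product quenches rhodamine fluorescence; potency means the concentration at half of the fitted maximal effect; 0% = enzyme reaction without inhibitor and -100% = no enzyme wells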
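Buffer: 50 mM Hepes-Na pH 7.6, 10 mM MgCl2, 0.01% Nonidet P-40, 0.01% BSA. Enzyme 15 nM, pre-exposed to compound 15 min; substrates then added and fluorescence change tracked over 30 min.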
Coupling enz: counter-screen for Giardia aldolase inhibitors: coupling enzyme system; coupling enzyme system counterscreen, AmpLite Red fluorescence; activity change, negative = inhibition, % at 58.2 µM, hits read low; 290,000 compounds, 0.67% hits; in the data active means activity change below about -30%
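First, compound is pin-transferred into glyceraldehyde-3-phosphate coupling-enzyme reagent at 57.5 uM final and held 10 min at RT. Next, substrate, coupling system and AmpLite Red are added. After 20 min RT, fluorescence (525/598 nm) is read.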
KDM4E inh: inhibitors of human JMJD2E histone demethylase; 230,000 compounds, 1.6% hits; B2RXH2; AID 2147; Potency, µM (series often up to 57.1 µM), inactives show top-dose activity change, negative = inhibition, most hits filed as inhibitors; JMJD2E catalytic domain, FDH-coupled NADH fluorescence (FDH is formaldehyde dehydrogenase);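 further: potency means the concentration at half of the fitted maximal effect; 0% = wells with enzyme and -100% = buffer wells without enzyme; nearly all actives have a fitted effect of over 50% in size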
Target sequence (B2RXH2 1-337 limits assumed): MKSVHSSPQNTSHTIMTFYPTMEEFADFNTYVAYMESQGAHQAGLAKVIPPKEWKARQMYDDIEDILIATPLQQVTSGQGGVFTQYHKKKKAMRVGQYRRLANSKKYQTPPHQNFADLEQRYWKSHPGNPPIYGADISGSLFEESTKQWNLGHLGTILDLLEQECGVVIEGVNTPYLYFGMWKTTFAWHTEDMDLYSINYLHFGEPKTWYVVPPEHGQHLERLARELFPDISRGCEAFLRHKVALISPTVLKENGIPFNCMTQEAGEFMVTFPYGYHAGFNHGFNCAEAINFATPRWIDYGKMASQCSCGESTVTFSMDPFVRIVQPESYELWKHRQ
Active calls of the source: *; ? = inconclusive; / = not tested or not shown; [ ] = remark or other dose. Unless noted, the call rests on the fitted dose curve; in most records, active means well fitted curve in the direction sought with a large enough effect; inconclusive means small, poorly fitted or top-dose-only effect, or another doubt; inactive means no such curve, though single readings can be large; an effect the other way counts as inactive or inconclusive. Unless noted, on the % scale 0 is the no-effect control and ±100 the full control effect.

SMILES	Tau ThT inhib	Tau FP inhib	Tau fluor counter	Sfp inh	Coupling enz	KDM4E inh
Cc1ccc(-n2c(=S)[nH]c3[nH]ncc3c2=O)cc1	0.7%	8.6%	8.3%	-24.6%	-0.8	-1.9%
N#Cc1ccc(Oc2cccc3cccnc23)c([N+](=O)[O-])c1	/	/	/	4.1%	-37.0*	/
CCCCNC(=O)CCCn1c(=O)c2ccccc2n(Cc2cccc(Cl)c2)c1=O	-6.1%	2.4%	-8.2%	/	/	/
COc1ccccc1CNc1nc(-c2ccc(C(=O)N(C)C)cc2)nc2ccccc12	/	/	/	-11.5%	6.6	/
O=C(c1ccc2c(c1)N(Cc1cccc(Cl)c1)C(=O)c1ccccc1S2(=O)=O)N1CCc2ccccc21	-2.1%	-7.9%	-3.6%	/	/	/
CCNc1ncc2ncc(=O)n(Cc3ccc(F)cc3)c2n1	/	/	/	12.6%	3.8	/
CCCCOc1ccc(-c2c(C#N)c(N)nc(SCC(N)=O)c2C#N)cc1	-11.3%	22.4µM*	?	-15.0%	3.7	?
FC(F)(F)c1cccc(NCc2cn3cccnc3n2)c1	-3.6%	5.1%	-10.3%	7.7%	-51.6*	-11.6%
O=C(NCCc1ccccc1)c1ccc2c(c1)nc1n2CCOC1	?	-2.7%	0.9%	/	/	/
Nc1nc(Nc2ccccc2)nc2ccccc12	-0.7%	-0.3%	-12.9%	-11.7%	-0.8	-14.0%
CCCc1nc2ccccc2c(=O)n1/N=C/c1ccc(O)cc1	5.7%	-3.4%	1.4%	12.1%	-0.9	-6.1%
O=[N+]([O-])C1=CC=C2C(=NC3(CCCCC3)N2O)C1=NC1CCCCC1	?	-5.8%	-23.7%	-18.0%	-20.7	1.7%
CC(C)(C)N=C1C([N+](=O)[O-])=CC=C2C1=NC1(CCCCC1)N2O	-1.9%	0.9%	-5.3%	?	-46.0*	-5.8%
COc1ccc(OCCCN2CCCC(C)C2)cc1 (centres undefined)	-3.1%	-0.1%	1.9%	0.2%	0.3	-14.6%
Cc1ccc(C(=O)N/N=C/c2ccc(-c3ccccc3[N+](=O)[O-])o2)cn1	6.6%	5.7%	4.1%	?	-61.4*	-3.9%
Oc1ccc(-c2csc(-c3c[nH]c4ccccc34)n2)c(O)c1	6.31µM*	?	10µM*[quencher]	-17.7%	1.1	-7.6%
Cc1cc(NC(=O)c2ccccc2)sc1C	?	6.0%	-13.8%	50.1µM*	-1.7	-5.0%
COCCn1c(=O)c(CCc2ccccc2)nc2cnc(N(C)C)nc21	/	/	/	-2.2%	1.8	/
COc1cc(-c2cc(C(=O)Nc3ccc(O)cc3)c3ccccc3n2)cc(OC)c1OC	?	-7.2%	?	22.4µM*	0.2	3.6%
COc1ccc(CN2C(=O)Cc3c2nc(N)c2c(N)nc(N4CCCCC4)c(C#N)c32)cc1	?	-8.0%	?	-10.0%	-7.6	14.1µM*
COc1ccc(Oc2ncc3nc(-c4cccc(C#N)c4)c(=O)n(C)c3n2)cc1	/	/	/	13.9%	4.7	/
COc1ccc(-c2cc(=O)c3c(O)c(OC)c(OC)c(OC)c3o2)cc1OC	?	-14.9%	-16.1%	-5.3%	0.4	-14.6%
CC(C)NC(=O)CN1C(=O)c2cccnc2Sc2ccccc21	-2.5%	4.5%	3.6%	/	/	/
COc1ccc(NC(=O)Nc2cccs2)cn1	/	/	/	56.2µM*	-2.5	/
Cc1cc(-c2csc(NC(=O)c3ccc(=O)n(C)n3)n2)c(C)n1CC1CCCO1 (centres undefined)	-10.6%	4.4%	-0.9%	50.1µM*	-6.5	-21.7%
SMILES	Tau ThT inhib	Tau FP inhib	Tau fluor counter	Sfp inh	Coupling enz	KDM4E inh
COc1cccc([C@@H]2Oc3ccc(Br)cc3C[C@H]2O)c1	-9.5%	3.7%	-10.4%	19.3%	-0.7	14.3%
COC(=O)N/N=C/c1sc(N2CCCCC2)nc1-c1cccs1	?	2.8%	?	22.4µM*	-21.5	5.0%
Cc1ccc(NC(=O)/C=C/c2ccco2)cc1F	?	?	-29.9%	/	/	/
CCC(C)C(=O)O[C@H]1C[C@@H](C)C=C2C=C[C@H](C)[C@H](CC[C@@H]3C[C@@H](O)CC(=O)O3)C21 (some centres undefined)	-7.2%	-1.9%	-10.2%	8.2%	4.6	1.9%
NC(=NCc1ccc2c(c1)OCO2)NC(=O)c1ccccc1	5.1%	-1.0%	-1.6%	?	-1.0	4.47µM*
CC(=O)Nc1sc(N/N=C\c2ccc(O)cc2)nc1-c1cccs1	14.1µM*	-9.1%	?	?	-2.4	-10.4%
O=C(Cc1ccccc1Cl)NC1(O)C(=O)c2ccccc2C1=O	2.82µM*	?	-28.6%	7.4%	-6.0	-3.0%
O=[N+]([O-])c1ccc2[nH]c(O)c(N=NC(=S)Nc3cccnc3)c2c1	2.24µM*	12.2%	?	?	-2.8	2.1%
Cc1c(Cl)cccc1NC(CC(=O)c1ccccc1)C(=O)OCC(=O)c1cccs1 (centres undefined)	10.3%	-2.8%	3.6%	8.91µM*	-2.8	-1.7%
CC(=O)N1N=C(c2ccc(C)cc2)CC1c1ccco1 (centres undefined)	-3.4%	-1.1%	-4.1%	4.8%	-0.7	-4.3%
CCOc1ccc(NC(=O)CSc2nc3ccsc3c(=O)n2C(C)CC)cc1 (centres undefined)	0.8%	-15.2%	-12.0%	/	/	/
Cc1ccccc1N=Nc1ccc(N=Nc2c(O)ccc3ccccc23)c(C)c1	/	/	/	13.8%	/	/
CCCCN(C)CCNC(=O)c1nn(-c2ccc(OC)c(Cl)c2)c(=O)c2c1c1ccccc1n2C	-4.4%	?	?	/	/	/
O=C1C(=C2CCCCC2)SC(=S)N1Cc1ccco1	25.1µM*	?	-21.4%	39.8µM*	0.2	-0.3%
O=c1c(O)c(-c2cccc(O)c2)oc2ccccc12	?	-1.6%	-16.7%	44.7µM*	-1.6	?
Nc1c(C(=O)NCCc2ccccc2)sc2nc(N3CCOCC3)c3c(c12)CCCC3	?	-0.7%	?	22.4µM*	0.5	?
Cc1nc2c(s1)sc1ccccc12	-5.4%	2.1%	0.3%	13.4%	0.7	4.8%
O=C(CNC(=O)c1ccccc1Br)N/N=C/c1ccccc1O	1.5%	1.9%	5.5%	19.7%	-2.2	25.1µM*
COc1ccc(C)cc1NC(=O)c1ccc2nc(Cc3ccccc3)oc2c1	?	-9.2%	-28.4%	/	/	/
O=C(/C(=N/N=C/c1ccc(O)c(O)c1O)c1ccccc1)c1ccccc1	10.1%	-2.8%	6.9%	-96.0%	-40.4*	0.9%
O=C(NC1CCCCCC1)C1CCN(C(=O)N2CCOc3ccc(Cl)cc32)CC1	22.4µM*	?	?	/	/	/
CCN(CC)S(=O)(=O)c1ccc(C(=O)NCCN2C(=O)S/C(=C\c3cccnc3)C2=O)cc1	-9.5%	8.9%	-2.3%	2.4%	1.9	-0.4%
